The source of these data is PubChem BioAssay (EPA / NIEHS).

Conditions in all cases: primary human HUVEC with PBMC; actives raise or lower the signal
Read-out in assay [1]: Interleukin-1 alpha (IL1a), IL1A (gene 3552)
Briefly: BSK_LPS_IL1a: BioMAP Diversity Plus: LPS Assay for Interleukin-1 alpha (IL1a) Biomarker Activity (AID 2283080). In outline: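 Primary human HUVEC and PBMC co-culture stimulated with LPS is dosed and harvested at 24 h. Both increases and decreases in ELISA-measured IL-1a are scored relative to DMSO.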

Read-out in assay [2]: Monocyte Chemoattractant Protein-1 (MCP1), CCL2 (gene 6347)
Briefly: BSK_LPS_MCP1: BioMAP Diversity Plus: LPS Assay for Monocyte Chemoattractant Protein-1 (MCP1) Biomarker Activity (AID 2283081).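 For AC50: secreted MCP-1 protein quantified by ELISA in culture supernatant.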 A digest of the protocol:
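Values derive from bidirectional fitting against DMSO of ELISA-measured MCP-1 in a human primary endothelial and mononuclear cell co-culture, 24 h after chemical addition under LPS activation.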

A short description of assay [3]: BSK_LPS_PGE2: BioMAP Diversity Plus: LPS Assay for Prostaglandin E2 (PGE2) Biomarker Activity (AID 2283082). A digest of the protocol:
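Endpoint derived from bidirectional curve fitting versus DMSO of ELISA-measured PGE2 in LPS-stimulated human primary vascular co-culture (HUVEC with PBMC) harvested at 24 h.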

Read-out in assay [4]: Macrophage colony-stimulating factor (MCSF), CSF1 (gene 1435)
Briefly: BSK_LPS_MCSF: BioMAP Diversity Plus: LPS Assay for Macrophage colony-stimulating factor (MCSF) Biomarker Activity (AID 2283083). A digest of the protocol: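 Bidirectional fit versus DMSO of ELISA-measured M-CSF in co-cultured human umbilical vein endothelial cells and PBMC, sampled 24 h after dosing.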

Read-out in assay [5]: Tissue Factor, F3 (gene 2152)
Briefly: BSK_LPS_TissueFactor: BioMAP Diversity Plus: LPS Assay for Tissue Factor Biomarker Activity (AID 2283084). A digest of the protocol:
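Read-out: CD142 ELISA, 24 h. System: LPS-driven human endothelial/PBMC co-culture. Analysis: up- or down-signal fitted against DMSO.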

Read-out in assay [6]: Tumor necrosis factor (Homo sapiens) (UniProt P01375)
Briefly: BSK_LPS_TNFa: BioMAP Diversity Plus: LPS Assay for Tumour Necrosis Factor alpha (TNFa) Biomarker Activity (AID 2283085).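 For AC50: TNFa protein level quantified by ELISA in the co-culture.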 In outline:
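Primary human vascular co-culture of HUVEC and PBMC; TNFa ELISA 24 h after treatment, analysed as increase or decrease relative to DMSO control.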

Read-out in assay [7]: Vascular cell adhesion molecule 1 (VCAM1), VCAM1 (gene 7412)
Briefly: BSK_LPS_VCAM1: BioMAP Diversity Plus: LPS Assay for Vascular cell adhesion molecule 1 (VCAM1) Biomarker Activity (AID 2283086). In outline: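 Primary human vascular co-culture (umbilical vein endothelium plus PBMC) stimulated with LPS received chemical; 24 h later VCAM-1 was read by ELISA. Overt cytotoxicity was assessed by sulforhodamine B staining of parallel cultures at the same time point.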

Read-out in a further assay: CD38, CD38 (gene 952)
Briefly: BSK_SAg_CD38: BioMAP Diversity Plus: SAg Assay for CD38 Biomarker Activity (AID 2283087). In outline:
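Fluorescence ELISA of cell-surface CD38 served as the read-out, with either increase or decrease fitted against DMSO controls. Cells were a human umbilical vein endothelium plus PBMC co-culture under SEB/TSST-1 stimulation, measured 24 h after dosing.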

Read-out in another assay: CD40, CD40 (gene 958)
Kind of assay: BSK_SAg_CD40: BioMAP Diversity Plus: SAg Assay for CD40 Biomarker Activity (AID 2283088). In outline: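 Endpoint derived by fitting increases or decreases versus DMSO controls. CD40 is detected by fluorescence ELISA in a human vascular co-culture of endothelium and PBMC at 24 h.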

Read-out in another assay: CD69, CD69 (gene 969)
Kind of assay: BSK_SAg_CD69: BioMAP Diversity Plus: SAg Assay for CD69 Biomarker Activity (AID 2283089).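 For AC50: cell surface CD69 protein quantified by ELISA with fluorescence detection.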 In outline: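 HUVEC co-cultured with PBMC were dosed with chemical, and CD69 was measured by ELISA with fluorescence read-out 24 h later. Bidirectional curve fitting used DMSO as negative control and activity baseline.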

Activity calls are given as the source filed them. Rule for the calls: active = hit-call score of the fitted dose curve at least 0.9, where 1 is the maximum; inactive = score below 0.9.

One may read the AC50 as the midpoint of the concentration-response curve, whichever way the signal moves.

Chain of Tumor necrosis factor (Homo sapiens) (P01375 whole entry, looked up): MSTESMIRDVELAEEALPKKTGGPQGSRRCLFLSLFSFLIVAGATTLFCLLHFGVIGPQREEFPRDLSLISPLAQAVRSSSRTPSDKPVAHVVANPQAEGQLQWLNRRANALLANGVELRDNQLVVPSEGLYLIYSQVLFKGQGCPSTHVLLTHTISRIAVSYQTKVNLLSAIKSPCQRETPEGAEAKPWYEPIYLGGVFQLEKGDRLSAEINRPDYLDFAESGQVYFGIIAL

For the compound `O=S(=O)(F)C(F)(F)C(F)(F)C(F)(F)C(F)(F)C(F)(F)C(F)(F)C(F)(F)C(F)(F)F`, the result in assay [1], in [2], in assay [3], in assay [4], in assay [5] and in assay [6] was inactive. Moreover, the outcome in assay [7] was “inactive”; with CD38, CD38 (gene 952), “inactive”; with CD40, CD40 (gene 958) it was “inactive”; with CD69, CD69 (gene 969), “inactive”.
Regarding `ClC(Cl)(Cl)c1ccccc1`, the result in assay [1], in assay [2], in assay [3], in assay [4], in assay [5] and in assay [6] was inactive. The outcome in [7] is “inactive”; in the assay with CD38, CD38 (gene 952), “inactive”; with CD40, CD40 (gene 958), “inactive”; with CD69, CD69 (gene 969), “inactive”.
Turning to `CCOP(=S)(S)OCC`, the concentration at half-maximal activity (AC50) in assay [1] was 36.6 µM (active). For the same compound, the outcome in assay [2], in [3], in assay [4], in [5], in [6] and in [7] was inactive. Moreover, the outcome with CD38, CD38 (gene 952) is “inactive”; with CD40, CD40 (gene 958), “inactive”; with CD69, CD69 (gene 969) it was “inactive”.
Regarding `CCOP(=S)(OCC)SCn1nnc2ccccc2c1=O`, the outcome in assay [1], in assay [2], in assay [3], in [5], in assay [6] and in assay [7] was inactive. In addition, the outcome with CD38, CD38 (gene 952) is “inactive”; with CD40, CD40 (gene 958), “inactive”; with CD69, CD69 (gene 969), “inactive”. In addition, the AC50 in assay [4] was 20 µM (active).
For `Cc1c([N+](=O)[O-])cc2c(c1[N+](=O)[O-])C(C)(C)CC2(C)C`, the outcome in assay [1], in assay [2], in assay [3], in assay [4], in assay [5] and in [6] was inactive. For the same compound, the outcome in [7] is “inactive”; with CD38, CD38 (gene 952), “inactive”; with CD40, CD40 (gene 958) it was “inactive”; with CD69, CD69 (gene 969), “inactive”.
For `CC(Cl)(Cl)C(=O)O`, the result in assay [1], in assay [2], in assay [3], in [4], in assay [5] and in assay [6] was inactive. The outcome in assay [7] was “inactive”; in the assay with CD38, CD38 (gene 952) it was “inactive”; with CD40, CD40 (gene 958), “inactive”; with CD69, CD69 (gene 969) it was “inactive”.
As to `CCOP(=S)(Oc1ccc([N+](=O)[O-])cc1)c1ccccc1` (centres undefined), the outcome is “inactive” in assay [1]; “inactive” in assay [2]; “inactive” in assay [3]; “inactive” in assay [5]; “inactive” in [7]; “inactive” with CD69, CD69 (gene 969). Further, the AC50 in assay [4] was 13.7 µM (active); in assay [6], 2.84 µM (active); in the assay with CD38, CD38 (gene 952) it was 14.2 µM (active); in the assay with CD40, CD40 (gene 958) it was 14 µM (active).
As for `CC(Cl)CN(C)C` (centres undefined), the outcome in assay [1], in assay [2], in [3], in assay [4], in assay [5] and in [6] was inactive. For the same compound, the outcome in [7] was “inactive”; with CD38, CD38 (gene 952), “inactive”; in the assay with CD40, CD40 (gene 958), “inactive”; in the assay with CD69, CD69 (gene 969), “inactive”.
As to `CCOP(=S)(OCC)SCSCC`, the result in [1], in assay [2], in [3], in [4], in assay [5] and in assay [6] was inactive. Further, the outcome in assay [7] is “inactive”; with CD38, CD38 (gene 952) it was “inactive”; in the assay with CD40, CD40 (gene 958), “inactive”; with CD69, CD69 (gene 969), “inactive”.
With `O=C(O)C(F)(F)C(F)(F)C(=O)O`, the outcome in assay [1], in assay [2], in [3], in assay [4], in [5] and in [6] was inactive. Also, the outcome in assay [7] is “inactive”; with CD38, CD38 (gene 952), “inactive”; in the assay with CD40, CD40 (gene 958) it was “inactive”; with CD69, CD69 (gene 969), “inactive”.
As to `c1cc2c3c(cccc3c1)CC2`, the result in assay [1], in [2], in assay [3], in assay [4], in [5] and in assay [6] was inactive. Moreover, the outcome in assay [7] was “inactive”; with CD38, CD38 (gene 952) it was “inactive”; with CD40, CD40 (gene 958), “inactive”; with CD69, CD69 (gene 969), “inactive”.
In the case of `CCCCN(CCCC)SN(C)C(=O)Oc1cccc2c1OC(C)(C)C2`, the AC50 in assay [1] was 29.8 µM (active); in assay [2] it was 30.9 µM (active); in [4], 30.9 µM (active); in [6], 35 µM (active); in [7], 25.7 µM (active); with CD38, CD38 (gene 952), 31.4 µM (active). The AC50 in the assay with CD40, CD40 (gene 958) is 26.2 µM (active); with CD69, CD69 (gene 969), 27.6 µM (active). Moreover, the result in [3] and in [5] was inactive.
Consider `O=P(Oc1ccccc1)(Oc1ccccc1)Oc1ccccc1`, for which the result in assay [1], in [3] and in assay [5] was inactive. Besides, the half-maximal activity concentration (AC50) was 30 µM (active) in assay [2]; 32.1 µM (active) in [4]; 3.97 µM (active) in assay [6]; 20 µM (active) in assay [7]; 31.7 µM (active) with CD38, CD38 (gene 952); 25.9 µM (active) in the assay with CD40, CD40 (gene 958). Besides, in the assay with CD69, CD69 (gene 969), the AC50 is 31.6 µM (active).
On to `CCOP(=S)(OCC)SCS(=O)(=O)CC`, for which the outcome in assay [1], in [2], in [3], in assay [4], in assay [5] and in assay [6] was inactive. The outcome in [7] is “inactive”; with CD38, CD38 (gene 952) it was “inactive”; in the assay with CD40, CD40 (gene 958) it was “inactive”; in the assay with CD69, CD69 (gene 969), “inactive”.
As to `CCC(C)(C)c1ccc(O)cc1`, the outcome in [1], in assay [2], in [3], in [4], in [5] and in [6] was inactive. The outcome in assay [7] is “inactive”; with CD38, CD38 (gene 952), “inactive”; with CD40, CD40 (gene 958), “inactive”; with CD69, CD69 (gene 969), “inactive”.
With `COCCOCCO`, the result in [1], in assay [3], in assay [4], in assay [5], in assay [6] and in assay [7] was inactive. The outcome with CD38, CD38 (gene 952) is “inactive”; with CD40, CD40 (gene 958), “inactive”; in the assay with CD69, CD69 (gene 969), “inactive”. In addition, the AC50 in [2] is 27.5 µM (active).
Regarding `CCOc1ccc(C(C)(C)COCc2cccc(Oc3ccccc3)c2)cc1`, the outcome in [2] was “inactive”; in assay [3], “inactive”; in assay [4], “inactive”; in [5] it was “inactive”; in assay [7], “inactive”; in the assay with CD38, CD38 (gene 952), “inactive”. Besides, the outcome with CD40, CD40 (gene 958) was “inactive”; with CD69, CD69 (gene 969), “inactive”. Besides, the AC50 in assay [6] is 1.15 µM (active).
With `O=C(O)C=CC(F)(C(F)(F)F)C(F)(F)F`, the result in assay [1], in [2], in assay [3], in assay [4], in [5] and in assay [6] was inactive. Besides, the outcome in [7] was “inactive”; in the assay with CD38, CD38 (gene 952), “inactive”; in the assay with CD40, CD40 (gene 958), “inactive”; with CD69, CD69 (gene 969), “inactive”.
Consider `CCCN(CCC)c1c([N+](=O)[O-])cc(C(C)C)cc1[N+](=O)[O-]`, for which the AC50 in [1] was 31.5 µM (active); in assay [2], 31.3 µM (active); in assay [4], 26.2 µM (active); in assay [6], 35.9 µM (active); in assay [7] it was 26.1 µM (active); in the assay with CD38, CD38 (gene 952) it was 28.6 µM (active). The AC50 was 30.1 µM (active) in the assay with CD40, CD40 (gene 958) and 33.5 µM (active) with CD69, CD69 (gene 969). Also, the result in [3] and in assay [5] was inactive.
In the case of `ClC1=C(Cl)C2(Cl)C3C(Cl)C(Cl)CC3C1(Cl)C2(Cl)Cl` (centres undefined), the AC50 in [1] was 26 µM (active); in [2] it was 33.2 µM (active); in assay [4], 27.9 µM (active); in [5], 31.5 µM (active); in assay [6] it was 32.7 µM (active); in assay [7] it was 29.2 µM (active). Moreover, the AC50 with CD38, CD38 (gene 952) was 29.7 µM (active); with CD40, CD40 (gene 958) it was 24.4 µM (active); with CD69, CD69 (gene 969), 27.5 µM (active). Moreover, the outcome in [3] was inactive.
As for `CSC(C)(C)C=NO`, the result in assay [1], in [2], in assay [3], in [4], in assay [5] and in assay [6] was inactive. For the same compound, the outcome in assay [7] is “inactive”; with CD38, CD38 (gene 952), “inactive”; with CD40, CD40 (gene 958), “inactive”; in the assay with CD69, CD69 (gene 969), “inactive”.
